Results published in the supplement of paper PMC6555819.

Legend:
Assay in all cases: PBM binding z-score (relative to random genomic background probes); higher = stronger binding; sequences stand for … in GC…GCGATTGACAGCGTAGAATGAAGG
[1] = test system: RARb homodimer (NR concentration 270 nM)
How it was run: (§1)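 Random background probes are the reference for binding z-scores. These scores derive from regression-normalized fluorescence on custom Agilent 4×180K protein-binding microarrays incubated 1 h with ligand-free nuclear receptor dimers. Binding was detected with antibodies against each partner (one per run).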

[2] = test system: RARg:RXRa (NR concentration 270 nM, RXRa partner concentration 90 nM)
How it was run: as §1

[3] = test system: RARg homodimer (NR concentration 270 nM)
How it was run: as §1

[4] = test system: RXRa DBDmut IVT, anti-RXR (DBD mutation: RXRa K156A/R161A, NR concentration 90 nM)
How it was run: as §1

[5] = test system: RXRa homodimer (NR concentration 180 nM)
How it was run: as §1

[6] = test system: THRa:RXRa (NR concentration 90 nM, RXRa partner concentration 90 nM)
How it was run: as §1

[7] = test system: THRa homodimer (NR concentration 90 nM)
How it was run: as §1

[8] = test system: VDR homodimer (NR concentration 270 nM)
How it was run: as §1

| Sequence | PBM binding z-score [1] | PBM binding z-score [2] | PBM binding z-score [3] | PBM binding z-score [4] | PBM binding z-score [5] | PBM binding z-score [6] | PBM binding z-score [7] | PBM binding z-score [8] |
| --- | --- | --- | --- | --- | --- | --- | --- | --- |
| CCGACTGGTGCAAAGGTTACCATACTCAGTACGA | 2.08 | 2.07 | 1.32 | 0.63 | 2.93 | 1.45 | 0.0703 | 0.351 |
| TAGCCTAGGTCATGGGCCAGTCTACCACGCGAAC | 2.8 | 4.32 | 4.43 | -0.0274 | 3.69 | 2.93 | 1.09 | 0.0195 |
| TCTATTAGTTGATTAGGTCAACCGAAACAGCGGA | 3.09 | 2.8 | 2.68 | 1.55 | 2.1 | 3.1 | 2.74 | 1.2 |
| CGTCCAAGGTCTTAGGAGGTCAGTGAAGACAGAT | 3.12 | 2.51 | 2.68 | 0.709 | 2.01 | 4.13 | 1.15 | 1.33 |
| TAGCCTAGGTCAAATCGGGCCAGTATACGCTATA | 2.7 | 4.3 | 4.47 | 0.997 | 3.31 | 4.59 | 0.89 | 0.378 |
| CCTACTGGGCCATCAGGTCATTAATATCAACGTT | 2.55 | 1.64 | 1.8 | 0.551 | 0.85 | 2.99 | 2.9 | 1.56 |
| CTACCTAGGTGAACAAGGTCGTTGATTACTATTC | 1.73 | 1.31 | 0.8 | 1.27 | 1.34 | 2.67 | 1.54 | 2.12 |
| TCTTGTAGATCAGCAGGTTAAGTAAGCTGGCCAA | 0.124 | -0.106 | -0.396 | 0.597 | 0.384 | 0.37 | -0.0624 | -0.499 |
| GCAGACAGGTGAAACGCAGGGAACTCAGGGTGGC | -0.128 | 0.193 | 0.108 | -1.09 | 0.587 | 0.258 | -0.443 | -0.619 |
| GATACAGGTTCAAGGCCAGAGTACGCGTATTGAT | 1.44 | 1.82 | 1.3 | 3.5 | 2.13 | 1.55 | 0.144 | 3.82 |
| GCACGGAGGACAAGGTCAGAGCTTTGTCCGTAGA | 3.22 | 3.17 | 3.57 | 1.01 | 2.56 | 2.89 | 1.58 | 0.622 |
| CCAGACAGGTGAAGGGTAACTCAGTCTGGTACGC | 0.722 | 0.492 | 0.626 | -0.69 | 0.751 | 0.21 | -0.441 | -0.55 |
| TCATATAGGTAAACAGGTGAAAGTCCGTAAGTTA | 0.747 | 0.484 | 0.254 | 1.68 | 1.04 | 0.795 | 0.578 | 0.358 |
| ATCTCTAGGTAAGACTCATTTCAGTGAAGAACGC | 0.362 | -0.0496 | 0.0938 | 0.594 | -0.0279 | 0.358 | 0.931 | 0.563 |
| ATAATGAGGTTAAGATCAGGGAAACAGAATACAT | 0.864 | 2.47 | 1.96 | 1.16 | 2.68 | 2.74 | 1.02 | 0.406 |
| AGTCAAAGTTCATCTAGGTAACGTTAGATATGCT | 3.74 | 5.6 | 6.39 | 4.62 | 4.96 | 2.94 | 0.114 | 5.6 |
| CCGACTGGGGCAAAAGTTACCATACTCAGTACGA | 0.168 | 0.333 | 0.253 | 0.584 | 0.278 | -0.144 | -0.251 | -0.248 |
| CCTAGTCGGTCAGGAGGTCACACACCGGATATGA | 4.67 | 5.93 | 5.46 | 0.219 | 4.75 | 3.37 | 2.55 | 2.83 |
| CGAACTAGGTCATCCAGGACTGTGAATACATTGA | 2.93 | 4.02 | 4.47 | 2.26 | 2.62 | 2.95 | 1.17 | 1.39 |

| Sequence | PBM binding z-score [1] | PBM binding z-score [2] | PBM binding z-score [3] | PBM binding z-score [4] | PBM binding z-score [5] | PBM binding z-score [6] | PBM binding z-score [7] | PBM binding z-score [8] |
| --- | --- | --- | --- | --- | --- | --- | --- | --- |
| CCTAGTTGGTCAGGAGGTCACAGACCGGATATGA | 4.29 | 5.27 | 4.13 | 0.184 | 5.2 | 3.57 | 2.15 | 2.05 |
| CCTAGCAGGGCAATCTGGGTCACTCAAGGCTTGA | 2.36 | 1.56 | 1.89 | 0.252 | 0.981 | 4.24 | -0.0319 | -0.354 |
| GATACAGGGTCAGCTAGAGGCCATAGTATGGAAA | 3.52 | 6.77 | 4.83 | 1.57 | 3.96 | 3.29 | 0.486 | 1.33 |
| ATCTCTAGGTAAAGATGGTTCAGTGAATGCAAAT | -0.0603 | 0.324 | 0.292 | -0.0269 | 0.0778 | 0.592 | 0.0966 | 0.095 |
| TGTCAAAGTTCAAAGGGAACGTAAGTATCCACAC | 3.12 | 5.56 | 5.38 | 4.04 | 4.94 | 2.06 | -0.715 | 4.05 |
| ATCTCTAGGTAACCAGGTTCAGTGAATGCCGAAC | 0.891 | 0.484 | 0.267 | 0.664 | 0.776 | 1.33 | 0.822 | 2.53 |
| GCTTACGGGTCAAAGGTTATAGCCTGAATAGAAT | 3.15 | 6.87 | 4.5 | 2.7 | 9.3 | 4.01 | -0.0478 | 1.65 |
| AATACAGGGTCATCGTAGGCGAGAGTACGCACAG | 3.47 | 5.58 | 4.77 | 3.52 | 6.54 | 4.45 | 1.32 | 3.54 |
| TCGAGTAGGTTAGTCCGGGCATTCAGCCAACATA | 0.125 | -0.242 | -0.282 | 0.0956 | -0.186 | 0.527 | -0.31 | -0.163 |
| TAGCCTAGCTCATGGGCCAGTATACCACGCGAAC | -0.141 | -0.422 | -0.314 | -1.22 | -0.408 | -0.643 | -0.48 | -0.464 |
| CAAACTTGGTCAAGAGGTCAAAGTCCGCTTCCCG | 4.85 | 5.94 | 4.95 | 2.03 | 6.1 | 3.78 | 1.66 | 3.57 |
| TCACCAAGGTGAGCTGAGGTCGTTGATCCAACTC | 1.5 | 1 | 0.829 | 0.546 | 1.28 | 4.7 | 1.49 | 1.64 |
| TCTGCTAGGTCAGTTGTTCAGCTAACGAGCTGCC | 2.19 | 2.19 | 3.35 | 0.434 | 0.641 | 1.25 | 0.158 | -0.531 |
| TCATATAGGTAAAGGTGAAAGTGGAACGATATGA | 1.44 | 1.71 | 1.52 | 0.597 | 2.41 | 1.36 | -0.306 | -0.115 |
| CCTACTCGGCCACGAAAGGTCATTGATTCAGTGA | 4.79 | 4.8 | 4.78 | 0.99 | 5.02 | 3.53 | 1.03 | 2.62 |
| TCTTGTCGATCAAAGGTTAAGAAAGCCGAAGCCT | 1.49 | 2.01 | 0.765 | 0.676 | 2.43 | 1.33 | -0.0604 | 0.0763 |
| GCCTACGGGTCAAAGGTTATAGCATGAATAGAAT | 3.15 | 6.82 | 4.24 | 1.55 | 9.55 | 3.62 | -0.143 | 1.08 |
| GTACCAAGGTGAATAGGTAGTTGATGAGTAGGCG | 0.555 | 0.67 | 0.626 | -0.423 | 0.629 | 1.14 | 0.657 | 0.0253 |
| TCATATAGGTAAATGCTAGGTGTAAGTCCGATCT | -0.036 | 0.43 | 0.124 | 1.47 | 0.608 | 0.0134 | 0.0913 | 0.144 |

| Sequence | PBM binding z-score [1] | PBM binding z-score [2] | PBM binding z-score [3] | PBM binding z-score [4] | PBM binding z-score [5] | PBM binding z-score [6] | PBM binding z-score [7] | PBM binding z-score [8] |
| --- | --- | --- | --- | --- | --- | --- | --- | --- |
| CGAACTAGGTCAAGGACAGTGATTCTCCGCACGC | 3.36 | 3.83 | 4.62 | 1.49 | 2.77 | 3.42 | 2.19 | 0.466 |
| CCTCGGAGGACAGAAGGTCAGGGCTGTCCGCTTT | 3.88 | 3.67 | 3.54 | -0.126 | 2.22 | 2.35 | 0.202 | 0.107 |
| AGAACGTGGGCACGCTGAGTTGATAGCAGAGTAG | -0.561 | -0.224 | -0.0604 | -0.279 | -0.0635 | -0.485 | -0.747 | -0.131 |
| CAAACTAGGTAACGAAAGGTCAAAGTCGAATGAC | 4.76 | 5.68 | 5.08 | 1.05 | 6.35 | 4 | 1.16 | 2.25 |
| GCTCGCAGGACAAGGTCAGAGCTTTGTCCGTAGA | 2.58 | 2.71 | 2.74 | 0.16 | 2.1 | 2.5 | 1.09 | -0.354 |
| CAAACTAGGTCACTGGAAGGTCAAAGTCCGCATG | 5.21 | 7.66 | 6.65 | 1.96 | 5.54 | 4.3 | 2.43 | 3.86 |
| ATCTCTAGGTAAAGATAGTTCAGTGAATGCAAAT | 0.887 | 0.422 | 0.748 | -0.0413 | 0.163 | 0.71 | 0.0896 | 0.419 |
| CCTAGCCGGCCAGGGTCACTCAAGCATTTCGCTT | 2.68 | 3.09 | 2.37 | 0.0811 | 3.47 | 2.91 | 1.08 | 1.38 |
| CGTCCAAGGTCAGAGGAGGTCAGTGAAGACAGAT | 5.15 | 6.03 | 6.88 | 2.36 | 5.13 | 5.09 | 2.8 | 3.43 |
| TAGCGTAGGTCATTGGGCCAGTATAGTACGCATC | 2.8 | 3.98 | 4.08 | 0.868 | 3.6 | 2.08 | -0.396 | 0.725 |
| CATACAGGGTCAGCTAGGCCAGGGTAGGGACGGC | 3.59 | 4.48 | 5.13 | 0.607 | 4.42 | 3.28 | 1.26 | 1.47 |
| TGAATGGGGTTATAAGATCAGGGAACGTTGCAAA | 1.49 | 2.3 | 0.965 | 1.6 | 3.95 | 2.45 | 1 | 1.23 |
| GCGACTGAGGCATCAGCAGGTTACCATAACTTAA | -0.000366 | -0.216 | -0.35 | -0.168 | -0.0735 | 0.371 | -0.148 | -0.64 |
| AGAATGACGTTATTAAGATCAGGGAATTGCGGTC | -0.448 | -0.146 | 0.0594 | -0.095 | -0.18 | -0.42 | -0.892 | -0.318 |
| CCTACTGGGCCAAAGGTCAATGATTCCAATGCTC | 4.35 | 5.54 | 4.85 | 0.831 | 5.74 | 3 | 0.607 | 1.25 |
| TCGAGTAGGTTAGGGACATTCAGAATGGCGTCGA | 0.458 | 0.15 | 0.37 | 0.229 | 0.221 | 2 | 0.953 | 0.358 |
| CCTACTGGGCCAAAAAGGTCATCGATGCCGATAA | 4.84 | 5.18 | 4.77 | 0.518 | 5.25 | 3.28 | 0.651 | 1.99 |
| CGTCAAAGTTCAACTCAGGTAACGTAAAGCACGC | 4.24 | 5.85 | 6.43 | 4.55 | 5.06 | 5.03 | 1.38 | 4.21 |
